Bioassay records as filed in PubChem BioAssay.
D1 ag – Allosteric Agonists of the Human D1 Dopamine Receptor: qHTS | 360,000 compounds, 1% hits | D(1A) dopamine receptor (Homo sapiens), P21728 | HEK293 T-REx D1 cells, calcium flux, agonist mode | activation, % at 2 µM; also: 0% is about no effect
Target sequence (P21728 whole entry, looked up): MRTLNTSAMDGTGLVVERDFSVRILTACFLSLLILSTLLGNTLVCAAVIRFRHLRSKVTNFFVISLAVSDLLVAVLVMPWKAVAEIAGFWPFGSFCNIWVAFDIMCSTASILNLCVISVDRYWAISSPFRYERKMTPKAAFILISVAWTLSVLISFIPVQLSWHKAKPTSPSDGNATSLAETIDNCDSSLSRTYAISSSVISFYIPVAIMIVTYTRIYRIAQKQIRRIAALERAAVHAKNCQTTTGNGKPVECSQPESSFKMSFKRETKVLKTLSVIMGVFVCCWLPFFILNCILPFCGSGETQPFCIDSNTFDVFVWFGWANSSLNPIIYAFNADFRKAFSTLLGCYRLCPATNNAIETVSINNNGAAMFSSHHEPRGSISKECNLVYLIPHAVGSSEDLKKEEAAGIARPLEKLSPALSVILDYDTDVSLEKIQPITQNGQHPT
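Inducible HEK293 T-REx D1 cells, force-coupled to calcium signalling, were plated at 4000 cells/well with tetracycline and held overnight at 30 C. After no-wash calcium dye loading, compound-evoked calcium rise over 180 s flagged agonists.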
GRP78 ERSR act – qHTS for Inducers of the Endoplasmic Reticulum Stress Response (ERSR) in Human Glioma: qHTS | Potency, µM, for the others: at the top dose activation, most hits filed as activators | 420,000 compounds, 0.02% hits | U87-MG GRP78 promoter luciferase reporter, 16 h; active = well fitted activation curve with a large enough effect; also: potency is read from the fitted curve at half-maximal effect; series mostly up to about 76 µM; % of control where 0% means no effect; nearly all actives have a fitted effect of over 35% in size
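ERSR induction read as luciferase luminescence (Bright-Glo, 10 min at room temperature) in stably transfected human U87-MG glioma cells exposed to compounds for 16 h, using GRP78 as sensor.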
D1 potentiator – Potentiators of Human D1 Dopamine Receptor: qHTS; D(1A) dopamine receptor (Homo sapiens), P21728; HEK293 TREx D1 cells, calcium flux, dopamine EC20 potentiation; potentiation, % at 10 µM; 360,000 compounds, 0.036% hits; in the data active = potentiation above about 30%; also: 0% is about no effect
TRHR enhancer – qHTS for Small Molecule Agonists and Allosteric Enhancers of Human TRH Receptor: Primary Screen for Enhancers; TRHR cells, fluo-8 calcium fluorescence, EC20 TRH enhancement; enhancement, % at 2 µM; AID 493056, 2011; 360,000 compounds, 0.66% hits; Thyrotropin-releasing hormone receptor (Homo sapiens), P34981; in the data active = enhancement above about 30%; also: 0% is about no effect
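Enhancer read-out: after compound pinning and an initial kinetic agonist-mode read, an EC20 of TRH (10 nM final) was injected and fluo-8 calcium signal (Ex 480/Em 530) followed at 1 s/cycle for 100 cycles in TRHR-expressing cells.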
TRHR ag – qHTS for Small Molecule Agonists and Allosteric Enhancers of Human TRH Receptor: Primary Screen for Agonists; 360,000 compounds, 0.18% hits; activation, % at 2 µM; Thyrotropin-releasing hormone receptor (Homo sapiens), P34981; TRHR cells, calcium flux fluo-8, FDSS agonist mode; also: 0% is about no effect
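TRHR-expressing cells loaded with fluo-8 calcium dye; 23 nL library compound pin-transferred, kinetic FDSS fluorescence (Ex 480/Em 530) recorded about 180 s for agonist-induced calcium release, before a 10 nM TRH EC20 addition for potentiator mode.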
D1 antagonist – Antagonist of Human D 1 Dopamine Receptor: qHTS; D(1A) dopamine receptor (Homo sapiens), P21728; HEK293 TREx D1 cells, calcium flux, dopamine EC80; active compounds read low; activity change, negative = inhibition, % at 10 µM; 360,000 compounds, 3.2% hits; AID 504652, 2011; in the data active = activity change below about -30%; also: % is scaled to controls: 0 for no effect and ±100 for the full control effect
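Allosteric or orthosteric antagonism assessed as attenuation of the calcium response to EC80 dopamine, added 180 s after compound, in induced HEK293 Trex D1 cells loaded with no-wash calcium dye.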
Numbers without * were called inactive; · = not tested or not shown; ! = a repeat was not active. Compounds with a hit are over-represented: about 4% of the library has one in this group of screens. Rule as the data show it, unless noted: active = activation above about 30%; inactive = the rest.

SMILES	D1 ag	GRP78 ERSR act	D1 potentiator	TRHR enhancer	TRHR ag	D1 antagonist
Cc1cccc(N2CCN(CCNC(=O)C3COc4ccccc4C3)CC2)c1C (configuration not stated)	18.0	-1.7%	-4.2	-2.5	-0.3	-51.2*
CCc1ccc(S(=O)(=O)c2cn(C)c3cc(OC)c(OC)cc3c2=O)cc1	0.8	1.1%	0.4	1.4	0.1	-4.7
Cc1cc(/C=C(\C#N)C(N)=O)c(C)n1-c1ccc(N2CCOCC2)c([N+](=O)[O-])c1	12.3	-2.6%	-9.7	5.3	0.2	-32.0*
Cc1cc(C)n2nc(SCC(=O)Nc3ccccc3F)nc2n1	4.1	-4.3%	-1.4	10.3	-0.1	17.2
O=C(CNS(=O)(=O)c1ccc(Br)s1)N1CCN(c2ccc(F)cc2)CC1	4.7	-2.8%	-6.7	10.0	-0.8	-51.4*!
Cc1ccc(/C=C/c2onc(C)c2S(=O)(=O)N2CCC(C(=O)Nc3ccc(OC(F)(F)F)cc3)CC2)cc1	1.9	-1.7%	-3.9	5.6	0.8	-67.5*
CC(Nc1oc(-c2ccc(COc3ccc(Cl)cc3)o2)nc1C#N)c1ccccc1 (configuration not stated)	2.3	-3.7%	-0.2	3.0	0.6	-6.0
C/C(=N\NC(=O)CSCc1ccc(Cl)cc1)c1ccc(NC(=O)c2ccccc2)cc1	0.9	1.5%	-3.4	-0.9	-0.4	-4.8
CC(=O)c1c(O)cc(O)c(C(C)=O)c1O	2.5	-2.8%	-6.6	-5.0	1.2	-45.3*
CN(C)S(=O)(=O)c1cccc(NC(=S)NCc2ccco2)c1	11.3	-0.2%	-0.5	38.5*	1.8	6.2
O=C(Nc1ccc(N2CCN(C(=O)c3ccccc3)CC2)c(Cl)c1)c1ccco1	3.9	-9.8%	-5.3	-5.6	-1.2	-33.4*
CCOCCCNC(=O)Cn1cc2c(n1)-c1c(oc(C(=O)N3CCCC3)c1C)CC2	3.8	-6.1%	-3.6	27.0	0.3	-32.2*
Cc1nc2ccccc2c2c1CC(C(C)(Cl)Br)O2 (configuration not stated)	2.7	-3.9%	-1.8	-2.5	-0.5	-16.0
C[C@H](NC(=O)Nc1cccc(C(F)(F)F)c1)C(=O)O	-1.7	-3.3%	-6.0	-2.4	0.3	1.2
CCN(CC)C(=O)CC(c1cc(OC)c(OC)c(OC)c1)c1c(OC)cc(OC)c2c(-c3ccccc3)cc(=O)oc12 (configuration not stated)	1.7	-2.2%	-9.4	3.1	-0.1	-100.4*
CC(C)c1ccc2[nH]c(O)c(N=NC(=S)NCCc3ccccc3)c2c1	5.8	-1.8%	-0.9	1.8	-1.0	14.4
Cc1ccc2nc(-c3ccc(NC(=O)CN4C(=O)NC(C)(c5ccc(OC(F)F)cc5)C4=O)cc3)sc2c1 (configuration not stated)	11.5	10.1%	-1.1	12.9	2.3	-6.9
CC(=O)Nc1ccc(N=Cc2c(O)c3ccccc3oc2=O)cc1	1.9	0.8%	-2.0	-2.3	-0.1	4.9
O=c1[nH]nc(SCc2ccccc2)n1C1CC2C=CC1C2 (configuration not stated)	11.8	-0.8%	-3.1	2.1	2.6	-32.3*
CCc1ccc(NC(=O)c2[nH]c(C)c(C(C)=O)c2C)cc1	19.4	3.0%	-9.0	0.3	-0.8	-38.7*
CCCCNC(=O)c1onc(CSc2ccccn2)c1C(=O)NCCCC	·	-3.4%	·	·	·	·
O=C(Nc1ccncc1)C1c2ccccc2Oc2ccccc21	43.9*	-2.7%	-4.5	1.5	-0.9	39.4
O=C(O)CSC(=S)N1CCCCC1	3.6	-1.8%	8.1	-0.6	0.4	2.8
COC(c1ccccc1)c1nnc(CCC(=O)N(C)CCCC2CCCC2)o1 (configuration not stated)	5.6	0.3%	-2.8	-10.7	-2.0	-32.5*
COCCn1c(=O)[nH]c2cc(C(=O)NCCN3CCN(c4ccccc4)CC3)ccc2c1=O	1.9	-8.0%	-3.2	-1.0	0.5	-7.6
SMILES	D1 ag	GRP78 ERSR act	D1 potentiator	TRHR enhancer	TRHR ag	D1 antagonist
CC(O)[C@H]1CC[C@H]2[C@@H]3CC[C@H]4C[C@@H](O)CC[C@]4(C)[C@H]3C(=O)C[C@]12C (some centres not stated)	8.0	-4.2%	-2.5	4.5	1.2	-3.2
CCCCCCCC(=O)N1c2ccccc2NC(=O)C1CC(=O)Nc1ccc(C(=O)O)cc1 (configuration not stated)	2.3	3.7%	0.6	0.1	0.0	8.6
CC(C)(C)OC(=O)[C@H](Cc1ccccc1)NC(=O)c1nc[nH]c1C(=O)N1CCNCC1	·	-3.0%	·	·	·	·
O=C(CSc1ccc2nnc(-c3ccccn3)n2n1)Nc1ccccc1F	5.3	-2.3%	-1.4	-0.4	0.1	5.7
CCSC1=NSC2=NC(=O)/C(=C\c3coc4ccccc4c3=O)C(=N)N12	324.9*	5.6%	3.5	52.0*	179.0*	-42.8*
Cc1onc(-c2ccccc2)c1C(=O)N1CCCC1	2.8	-0.3%	-9.6	-6.3	-0.5	-37.1*
CCOC1=C2[C@@H](CN(S(=O)(=O)c3ccc(C)cc3)[C@H]2c2cccc3ccccc23)[C@H]2C(=O)N(Cc3ccccc3)C(=O)[C@H]2C1	·	-1.0%	·	·	·	·
CCNC(=O)c1c(NC(=O)c2nc(S(=O)(=O)CC)ncc2Cl)sc2c1CCCC2	13.3	-10.7%	-3.4	-22.2	-0.3	-54.5*
CS(=O)(=O)Cc1cc(Sc2ccccc2)nc(-c2ccncc2)n1	6.9	-2.8%	-3.5	4.8	0.6	-19.0
O=C(CSc1nccc(=O)[nH]1)Nc1ccc2c(c1)OCCO2	0.5	-2.3%	-0.8	4.1	1.0	-57.8*
CCOC(=O)c1oc2c(CN3CCN(C)CC3)c(O)ccc2c(=O)c1-c1ccccc1OC	1.4	0.4%	1.1	0.1	-0.2	8.1
CC(C)(C)C1CCC(OCC(O)CN2CCN(Cc3ccccc3)CC2)CC1 (configuration not stated)	7.6	-6.2%	5.9	31.5*	0.4	-2.4
CC(C)NS(=O)(=O)c1ccc(OCC(=O)Nc2cccc(F)c2)cc1	2.1	-0.5%	-5.7	32.1*	-1.0	-10.8
Cc1ccc(OCCCCN2CCCCC2)cc1	5.3	0.6%	1.7	-5.6	0.6	1.3
CCOC(=O)N1CCN(Cc2nc(-c3cccc(C)c3)no2)CC1	10.1	-0.3%	-1.2	0.0	0.1	-31.3*
